This is an account of results in ChEMBL document CHEMBL3988442, “University of Dundee, Small-Polar-MMV Screening Library” (2021).

The campaign covered roughly 48,000 compounds. About 13,000 (27%) showed an effect of 50% or more. Some of the results follow.

The test system of this assay is Wolbachia pipientis. The assay can be described thus: Anti-Wolbachia Cell-Based Screen. The assay is classed as functional. Also on record: scale not given: in the data most compounds retested in dose-response had high values. Conditions: 5 µM.
With `CC(NCc1cccc(S(=O)(=O)N(C)C)c1)c1ccccn1` (stereo not drawn), the “Percent Effect” value is given as -1.385%. The same measure for `c1cncc(COCC2CN(Cc3ccco3)Cc3ccnn3C2)c1` (stereo not drawn): -0.3306%; for `CC(=O)N[C@@H]1CN(C(=O)c2ccncc2)C[C@H]1c1ccc(C)cc1`: -2.552%; for `Cc1cccc(C(=O)N2CCCN(Cc3cscn3)CC2)c1`: 101.4%. For the compound `Cc1ccc(-c2ncc(C(=O)N3CCN4CCCCC4C3)c(O)n2)cc1` (stereo not drawn), the “Percent Effect” value amounted to 8.265%. `Cc1cc(C)nc(Nc2cccc(C3CCCN(CCO)C3)n2)n1` (stereo not drawn): the “Percent Effect” value is 75.7%. On to `Cn1cc(CCCNC(=O)NC2CCN(c3ccccc3)C2=O)cn1` (stereo not drawn), for which the “Percent Effect” value is on record as 20.77%.

`Cn1ccnc1CN1CCC2(CCCN2c2ncccn2)CC1.O=C(O)C(F)(F)F`: the “Percent Effect” value came to -8.541%. As for `Cc1cc(CN(C)C(=O)NC2CCN(Cc3ccccc3)C2)no1` (stereo not drawn), the figure is -11.75%; as for `COc1ccnc(NC(=O)c2cscn2)c1`, -4.154%. For `CC(c1cccc(S(N)(=O)=O)c1)N(C)CCCOc1ccccc1` (stereo not drawn), the “Percent Effect” value amounted to 114.5%. As for `CCc1csc(CNCC(=O)Nc2ccc(Cl)c(C)c2)n1`, the figure is 20.64%. Take `CN1CCN(C(=O)c2cccs2)Cc2ccccc21`: the “Percent Effect” value is -12.17%. The same measure for `COC(C)(C)C(=O)N1Cc2cnc(C(C)(C)C)nc2C1`: 5.24%; for `CCN(CC)C1CCN(c2ncnc3c2CCN(C(=O)C2CC2)C3)C1` (stereo not drawn): -6.613%.

Take `CC(C)(C)C(=O)N1CC[C@@H]2[C@H](CC1)N(S(C)(=O)=O)CCS2(=O)=O`: the “Percent Effect” value was found to be 98.9%. With `CNC(=O)NC(=O)CCSc1ccccc1Cl`, the “Percent Effect” value is on record as -6.595%.

Turning to `CC(NC1CCN(C(=O)C2CCCCC2)CC1)c1nccs1` (stereo not drawn), the “Percent Effect” value is listed as -8.519%.

Take `CC(C)N(C)S(=O)(=O)c1ccc2c(c1)CCN(C(=O)c1cccnn1)C2`: the “Percent Effect” value is listed as 105.4%. The same measure for `N#Cc1cccnc1Oc1cc(F)c(CN2CCCC2)c(Cl)c1`: 85.58%. In the case of `Cn1cncc1CNC1CC2(CCN(S(C)(=O)=O)CC2)c2ccccc21.O=C(O)C(F)(F)F` (stereo not drawn), the “Percent Effect” value is reported as -9.896%. As to `CCOCc1nc2c(c(N3CC=CC3)n1)CCN(Cc1ccco1)CC2`, the “Percent Effect” value came out at -6.095%. As for `CC[C@@H]1N(CC2CC2)CCC[C@]12CCC(=O)N2CCOC.O=C(O)C(F)(F)F`, the figure is -7.54%; as for `CCOCC(=O)N1CCC2(CC1)COCCN2CCN(C)C.O=C(O)C(F)(F)F.O=C(O)C(F)(F)F`, 122.8%. With `CCC1(CO)CCCN(C(=O)c2ccc(N3CCN(C)CC3)cc2)C1` (stereo not drawn), the “Percent Effect” value was -10.61%.

As for `O=C1CC(c2cccs2)c2cnn(C3CCCC3)c2N1` (stereo not drawn), the “Percent Effect” value is given as 48.91%.

For the compound `Cc1nn2cc(CCNC(=O)c3cc(C(C)C)nn3C)nc2s1`, the “Percent Effect” value came to -16.47%. For `Cc1cc(N(C)Cc2ccsc2)n2nc(C)c(C)c2n1`, the “Percent Effect” value was -6.917%. Turning to `Cc1cnn(CC2CCCCN2Cc2nc(N)c3ccccc3n2)c1` (stereo not drawn), the “Percent Effect” value is -1.986%. As for `CC(C)c1noc(CCC(=O)NCC(c2ccco2)N2CCCC2)n1` (stereo not drawn), the figure is -11.99%; as for `O=C(CC1CC1)N[C@@H]1CN(c2ncccn2)C[C@@H]2CCCO[C@@H]21.O=C(O)C(F)(F)F`, -2.682%.

`CCOCCC(=O)N1C[C@H]2CC[C@@H]1CN(c1ncccn1)C2`: the “Percent Effect” value is on record as 22.34%. In the case of `Cc1nnnn1-c1ccc(CC(=O)N2CCOCC(O)C2)cc1` (stereo not drawn), the “Percent Effect” value was -21.98%. As for `CC(SCCC(=O)NC(N)=O)c1ccccc1F` (stereo not drawn), the figure is -10.14%.

As for `Cc1nc(C)n(C2CCCN(C(=O)c3ccc4c(c3)COC4)C2)n1` (stereo not drawn), the “Percent Effect” value is -5.905%. The same measure for `CC(C)NC(=O)C1CCN(Cn2ccc(-c3ccc(F)cc3)n2)CC1`: 3.574%. On to `CN(C)C(=O)[C@H]1CC[C@@H]2[C@@H](CCN2C(=O)N(C)C)O1`, for which the “Percent Effect” value is given as -14.11%. The same measure for `CCc1nc(N)nc(N2CCCC3(CN(C)C(=O)O3)C2)c1C` (stereo not drawn): -2.167%. As to `CCC(=O)N1CCC2(CC1)CN(C(C)=O)c1ccc(C)cc12`, the “Percent Effect” value is given as 1.312%. With `O=C1CN(c2ccc(CNC(=O)NCC3CCOC3)cc2)CCN1` (stereo not drawn), the “Percent Effect” value worked out at 100.4%. As for `Cn1cc(CN2CCC(c3cc(COc4ccc(Cl)cc4)[nH]n3)C2)cn1` (stereo not drawn), the “Percent Effect” value turned out to be 120.4%. As for `Cc1nc(C)c(C(=O)NCCOc2ccc(C(F)(F)F)cn2)o1`, the “Percent Effect” value was found to be -28.79%. On to `CC(C)n1cnnc1CN(C)C(=O)C1CCCN(CC(N)=O)C1` (stereo not drawn), for which the “Percent Effect” value is 92.86%.

On to `Cc1cccnc1NC(=O)C1CCCN(c2cccc(C(F)(F)F)n2)C1` (stereo not drawn), for which the “Percent Effect” value is given as 9.755%. Regarding `CC(C)CN1C[C@@H]2C(=O)N(C)C3(CCN(C(=O)C(C)C)CC3)[C@@H]2C1.O=C(O)C(F)(F)F`, the “Percent Effect” value was 15.99%.

With `Cc1cnc(N2CCCC(c3ccccc3)C2)nc1-c1ncnn1C` (stereo not drawn), the “Percent Effect” value is -17.16%. For the compound `COc1ccc2c(c1)[C@@H](CCNC(C)=O)CC(C)(C)O2`, the “Percent Effect” value worked out at 118.9%. The same measure for `CN1CCCC1CNC(=O)c1nnn(-c2ccc(F)cc2)c1C1CC1` (stereo not drawn): -4.807%; for `COc1cccc(N2CCN(CC(O)c3cc(C)sc3C)CC2)c1` (stereo not drawn): -7.346%; for `Cc1ncc2c(n1)CN(CC(=O)Nc1nccs1)CC2`: 121.1%. On to `CN(C)c1ccc(NC(=O)NCc2cccnc2N(C)C)cn1`, for which the “Percent Effect” value worked out at 100.5%. As for `Cc1cnn(CCC(=O)NS(=O)(=O)N2CCc3ccccc32)c1`, the figure is 5.056%; as for `COCCCn1ccc(NC2CCSCC2)n1`, -2.987%.
